Source: PubChem BioAssay
A selection: hits, their analogues and other compounds. The true share with any hit is near 3.9%.
TWEAK-Fn14 inh = inhibitors of TWEAK-Fn14 interaction signaling. TWEAK-stimulated Fn14 reporter cells, luciferase luminescence, 8 h. 360,000 compounds, 2% hits. inhibition, % at 10 µM; in the data active = inhibition above about 50%
TROY NFkB inh = blocks TROY-dependent signaling in reporter cells | Q293 LMP1-TROYcd NF-kB luciferase reporter, 4 h | inhibition, % at 10 µM | 360,000 compounds, 0.98% hits | AID 1347056;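 active = compounds whose plate-normalised and pattern-corrected inhibition of the luciferase reporter signal at the single screening dose is 50% or more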
HIF-2a block = inhibitors of HIF-2a. 786-0 RCC cells HIF-2a reporter, luciferase luminescence, overnight. inhibition, % at 18.8 µM. 360,000 compounds, 0.72% hits;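 active = inhibition of the luminescence signal of 40% or more relative to plate controls, in a single-dose primary screen at 18.75 µM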
Peg3 promoter = reduces Peg3 promoter-driven luciferase expression in HeLa. HeLa PEG-Prom luciferase reporter, luminescence, overnight. inhibition, % at 20 µM. 360,000 compounds, 1.7% hits;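 active = inhibition of at least 50% at 20 µM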
CF NFkB inh = blocks PAF-induced NF-kB reporter in cystic fibrosis cells. 360,000 compounds, 0.86% hits. AID 588850. inhibition, % at 5 µM. KKLEB NF-kB-GFP reporter, GFP fluorescence overnight;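 active = at least 50% inhibition at 5 µM, scaled per plate between neutral and stimulator controls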;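 also: PAF is a Pseudomonas aeruginosa culture filtrate used as stimulus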
KKLEB cytotox = counter-screen for CF NF-kB inhibitors: cytotoxicity; 360,000 compounds, 0.36% hits; KKLEB CF airway cells viability, ATPlite luminescence, overnight; hits give low values; cells stimulated with P. aeruginosa culture filtrate; activity change (cytotoxicity), % at 5 µM; AID 602141;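 active = corrected activity change at or below -50% at 5 µM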
Hits are given with their value.

Screening CC(=O)Nc1cc(N=Cc2ccc(O)cc2O)c(Cl)cc1Cl returned TWEAK-Fn14 inh 99, TROY NFkB inh inactive, HIF-2a block inactive, Peg3 promoter inactive, CF NFkB inh inactive and KKLEB cytotox inactive.
`CCCn1c(SCC(=O)Nc2cccc(S(=O)(=O)NC3=NCCCCC3)c2)nc2ccccc2c1=O` gave TWEAK-Fn14 inh 78, TROY NFkB inh 57, HIF-2a block inactive, Peg3 promoter inactive, CF NFkB inh inactive and KKLEB cytotox inactive.
NNC(=O)c1ccc2c(c1)S(=O)(=O)NNC2=O was read as TWEAK-Fn14 inh inactive, TROY NFkB inh inactive, HIF-2a block inactive, Peg3 promoter inactive, CF NFkB inh inactive and KKLEB cytotox inactive.
For CSCC(CO)NS(=O)(=O)c1ccc(C)cc1 (configuration not stated) the results were TWEAK-Fn14 inh inactive, TROY NFkB inh 57, HIF-2a block inactive, Peg3 promoter inactive, CF NFkB inh inactive and KKLEB cytotox inactive.
Screening Cc1nc2ccccn2c1C(=O)/C=C/c1ccc(F)cc1 returned TWEAK-Fn14 inh inactive, TROY NFkB inh inactive, HIF-2a block inactive, Peg3 promoter inactive, CF NFkB inh inactive and KKLEB cytotox inactive.
`Nc1[nH]n2c(=O)cc(-c3ccccc3)nc2c1N=Nc1ccc(S(N)(=O)=O)cc1` gave TWEAK-Fn14 inh inactive, TROY NFkB inh inactive, HIF-2a block inactive, Peg3 promoter inactive, CF NFkB inh inactive and KKLEB cytotox inactive.
For COc1ccc(C2c3ccc4ccccc4c3Oc3ncn(CCO)c(=N)c32)cc1 (configuration not stated) the results were TWEAK-Fn14 inh inactive, TROY NFkB inh inactive, HIF-2a block inactive, Peg3 promoter 103, CF NFkB inh inactive and KKLEB cytotox inactive.
CCN(CC)C(=O)N1CCN(S(=O)(=O)c2c(C)cc(C)cc2C)CC1 was read as TWEAK-Fn14 inh inactive, TROY NFkB inh inactive, HIF-2a block inactive, Peg3 promoter inactive, CF NFkB inh inactive and KKLEB cytotox inactive.
Screening COc1ccc(CCC(=O)Nc2ccc(S(=O)(=O)NC3=NCCCCC3)cc2)cc1 returned TWEAK-Fn14 inh inactive, TROY NFkB inh inactive, HIF-2a block inactive, Peg3 promoter inactive, CF NFkB inh inactive and KKLEB cytotox inactive.
CN1CCN(NC(=S)NC2CCCC2)CC1 was read as TWEAK-Fn14 inh inactive, TROY NFkB inh inactive, HIF-2a block inactive, Peg3 promoter inactive, CF NFkB inh inactive and KKLEB cytotox inactive.
For CN1CCC(N(C)C(=O)c2cccc(S(=O)(=O)N3CCc4ccccc43)c2)CC1 the results were TWEAK-Fn14 inh inactive, TROY NFkB inh inactive, HIF-2a block inactive, Peg3 promoter inactive, CF NFkB inh inactive and KKLEB cytotox inactive.
O=C1C(C=NCCN2CCOCC2)=C(O)c2ccccc21 was read as TWEAK-Fn14 inh inactive, TROY NFkB inh inactive, HIF-2a block inactive, Peg3 promoter inactive, CF NFkB inh inactive and KKLEB cytotox inactive.
`Cc1cc(NC(=O)C2C3C(=O)N(CC4CCCO4)C(C(=O)NC(C)(C)C)C34C=CC2(C)O4)no1` (configuration not stated) gave TWEAK-Fn14 inh inactive, TROY NFkB inh inactive, HIF-2a block inactive, Peg3 promoter inactive, CF NFkB inh inactive and KKLEB cytotox inactive.
`Cc1ccc(-n2cnc3cc(NCc4cccs4)ccc32)cc1` gave TWEAK-Fn14 inh inactive, TROY NFkB inh inactive, HIF-2a block inactive, Peg3 promoter inactive, CF NFkB inh inactive and KKLEB cytotox inactive.
Screening O=C1CCCC2=C1C(c1cccc(O)c1)C1=C(N2)c2ccccc2C1=O (configuration not stated) returned TWEAK-Fn14 inh inactive, TROY NFkB inh inactive, HIF-2a block inactive, Peg3 promoter inactive, CF NFkB inh inactive and KKLEB cytotox inactive.
For CC(C)(C)C1CCc2c(sc3nc(SCC(=O)O)nc(N)c23)C1 (configuration not stated) the results were TWEAK-Fn14 inh inactive, TROY NFkB inh inactive, HIF-2a block 54.6, Peg3 promoter inactive, CF NFkB inh inactive and KKLEB cytotox inactive.
CC1(C)CC(C(CCN(Cc2ccccc2)C(=O)c2ccco2)c2ccc(F)cc2)CCO1 (configuration not stated) was read as TWEAK-Fn14 inh inactive, TROY NFkB inh inactive, HIF-2a block inactive, Peg3 promoter 51, CF NFkB inh inactive and KKLEB cytotox inactive.
Cc1ccccc1C(=O)Nc1ccccc1N1CCN(C(=O)c2ccccc2)CC1 was read as TWEAK-Fn14 inh inactive, TROY NFkB inh inactive, HIF-2a block inactive, Peg3 promoter inactive, CF NFkB inh inactive and KKLEB cytotox inactive.
C[C@H]1CN([C@@H](C)CO)C(=O)c2cc(Br)cnc2O[C@H]1CN(C)S(=O)(=O)c1ccccc1F was read as TWEAK-Fn14 inh inactive, TROY NFkB inh inactive, HIF-2a block inactive, Peg3 promoter inactive, CF NFkB inh inactive and KKLEB cytotox inactive.
`Cc1ccc([C@H]2N[C@]3(CCCN(CC4CCCCC4)C3=O)[C@H]3C(=O)N(C)C(=O)[C@@H]23)cc1` gave TWEAK-Fn14 inh inactive, TROY NFkB inh inactive, HIF-2a block inactive, Peg3 promoter inactive, CF NFkB inh inactive and KKLEB cytotox inactive.
Screening CCc1cc2c(COC(=O)c3cccc(NS(C)(=O)=O)c3)cc(=O)oc2cc1O returned TWEAK-Fn14 inh 55, TROY NFkB inh 53, HIF-2a block inactive, Peg3 promoter inactive, CF NFkB inh inactive and KKLEB cytotox inactive.
For NC(=O)NC(=O)COC(=O)c1ccc(OC(F)F)cc1 the results were TWEAK-Fn14 inh inactive, TROY NFkB inh inactive, HIF-2a block inactive, Peg3 promoter inactive, CF NFkB inh inactive and KKLEB cytotox inactive.
For C=CCOc1c(Br)cc(/C=N/NC(N)=O)cc1OC the results were TWEAK-Fn14 inh inactive, TROY NFkB inh inactive, HIF-2a block inactive, Peg3 promoter inactive, CF NFkB inh inactive and KKLEB cytotox inactive.
CC1=CC(=O)C=CC1=Nc1ccc(N(C)C)cc1 was read as TWEAK-Fn14 inh 67, TROY NFkB inh inactive, HIF-2a block inactive, Peg3 promoter inactive, CF NFkB inh inactive and KKLEB cytotox inactive.
Cc1ccc(C(=O)Cn2cnc3ccccc3c2=O)cc1 was read as TWEAK-Fn14 inh inactive, TROY NFkB inh 54, HIF-2a block inactive, Peg3 promoter inactive, CF NFkB inh inactive and KKLEB cytotox inactive.
Screening Cc1nc(NC(=O)c2ccc(Br)s2)sc1C(=O)N(C)C returned TWEAK-Fn14 inh inactive, TROY NFkB inh inactive, HIF-2a block inactive, Peg3 promoter inactive, CF NFkB inh inactive and KKLEB cytotox inactive.
For COc1ccc(-c2nc(CN3CCN(c4cc(C)nc(C)c4)CC3)c(C)o2)c2ccccc12 the results were TWEAK-Fn14 inh inactive, TROY NFkB inh inactive, HIF-2a block inactive, Peg3 promoter 81.6, CF NFkB inh inactive and KKLEB cytotox inactive.
For CCOc1ccc(NC(=O)Nc2ccc3c(c2)N(C)C(=O)CS3)cc1 the results were TWEAK-Fn14 inh inactive, TROY NFkB inh inactive, HIF-2a block inactive, Peg3 promoter inactive, CF NFkB inh inactive and KKLEB cytotox inactive.
Screening CC(C)(C)c1ccc(C(=O)N2CCN(Cc3ccccc3)CC2)cc1 returned TWEAK-Fn14 inh inactive, TROY NFkB inh inactive, HIF-2a block inactive, Peg3 promoter inactive, CF NFkB inh inactive and KKLEB cytotox inactive.
